High-throughput results (PubChem)
Mm-Cpn inhibitor: Inhibitors of TCP-1 ring complex (TRiC) of Methanococcus maripaludis (MmCpn): qHTS | Chaperonin Mm-Cpn (Methanococcus maripaludis) | purified Mm-Cpn ATPase, ADP Transcreener TR-FRET | Potency, µM (doses to about 76.9 µM), actives largely listed as inhibitors | 330,000 compounds, 0.031% hits; also: nearly all actives have a fitted effect of over 80% in size
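Compound-treated chaperonin, 25 nM final, turns over 10 uM ATP at 37°C for 30 min following a 10 min preincubation; ADP generated competes with ADP-d2 for Eu-cryptate antibody, lowering FRET.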
G9a inh: qHTS Assay for Inhibitors of Histone Lysine Methyltransferase G9a. Histone-lysine N-methyltransferase EHMT2 (Homo sapiens), Q96KQ7. AID 504332, 2011. Potency, µM (series often up to 102 µM), usual class: inhibitors. 350,000 compounds, 8.8% hits. G9a H3K9 monomethylation, AlphaScreen, 2 h; also: nearly all actives have a fitted effect of over 75% in size
Target sequence (Q96KQ7 913-1193 limits assumed): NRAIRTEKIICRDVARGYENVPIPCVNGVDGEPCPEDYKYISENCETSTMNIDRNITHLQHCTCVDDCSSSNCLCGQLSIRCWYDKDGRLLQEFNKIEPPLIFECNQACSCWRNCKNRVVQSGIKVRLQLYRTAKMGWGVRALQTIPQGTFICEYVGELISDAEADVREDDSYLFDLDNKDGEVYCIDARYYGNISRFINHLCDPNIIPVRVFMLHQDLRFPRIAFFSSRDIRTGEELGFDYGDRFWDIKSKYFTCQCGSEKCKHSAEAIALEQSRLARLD
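AlphaScreen detection with an anti-monomethyl H3K9 antibody quantified product after a 2 h room-temperature reaction containing 500 nM biotinylated H3K9 peptide, 20 µM SAM and 20 nM enzyme, which had been preincubated 15 min with compound.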
VDR inhibitor: Inhibitors of the vitamin D receptor (VDR): qHTS; VDR-SRC2-3 peptide fluorescence polarization, 2 h; Potency, µM, usual class: inhibitors; 400,000 compounds, 0.93% hits
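FP read-out; VDR + SRC2-3 coactivator peptide; 23 nl compound by pintool; 2 h RT incubation; reagents held at 4 deg C, protected from light.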
PLK1 PBD block: qHTS for Inhibitors of PLK1-PDB (polo-like kinase 1 - polo-box domain): Primary Screen; Potency, µM, most hits filed as inhibitors; Plk1 PBD binding of FITC phosphopeptide, fluorescence polarization; 360,000 compounds, 2.8% hits; Serine/threonine-protein kinase PLK1 (Homo sapiens), P53350; also: series mostly up to about 57 µM; nearly all actives have a fitted effect of over 65% in size
CCT modulator: High-Throughput Screening for Modulators of Cytosolic Chaperonin Activity; purified chaperonin ATPase assay, HTRF ADP detection, 30 min; activity change, % (concentration not given with the values), hits read low; 360,000 compounds, 0.3% hits; AID 651819, 2012; in the data active = activity change below about -30%
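Enzyme 40 or 20 nM (batch-dependent) in Tris pH 7.4/KCl/MgCl2/DTT; cpd 76 uM single point; ATP 10 uM; 30 min 37 °C; Transcreener ADP HTRF detection, 30 min RT; ratio 665/615.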
Sfp inh: qHTS Assay for Inhibitors of Bacillus subtilis Sfp phosphopantetheinyl transferase (PPTase); 4'-phosphopantetheinyl transferase ffp (Bacillus subtilis), Q9F4F7; 310,000 compounds, 3.5% hits; Potency, µM, usual class: inhibitors; Biochemical Sfp PPTase activity, qHTS;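 also: the enzyme is Sfp with the accession as filed and its product quenches rhodamine fluorescence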
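Step 1, compound plus 15 nM Sfp-PPTase, 15 min, room temperature. Step 2, add rhodamine-CoA (5 uM) and BHQ-2-YbbR (12.5 uM). Step 3, read 525/598 nm fluorescence at 0 and 30 min.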
Of the large screens only hits and unclear results are named; the others gave an inactive call. Rows were chosen to be rich in hits. Some 10% of all compounds tested hit in one or more screens of this group. Unless noted, calls follow the shape of the dose curve; as a rule, active = well fitted curve in the direction sought with a large enough effect; inconclusive = small, poorly fitted or top-dose-only effect, or another doubt; inactive = no such curve, though single readings can be large; an effect the other way counts as inactive or inconclusive.

c1cc(CNCCCN2CCOCC2)ccn1	G9a inh inconclusive
CCC(Sc1nnc2c(n1)[nH]c1ccccc12)C(=O)Nc1nnc(C(C)C)s1 (configuration not stated)	none (no result: Mm-Cpn inhibitor, PLK1 PBD block, CCT modulator, Sfp inh)
COC/C=C/C1=CC2=CC(=O)C(C)(OC(=O)c3cnc4ccccc4n3)C(=O)C2=CN1Cc1ccc2c(c1)OCO2 (configuration not stated)	none (no result: Mm-Cpn inhibitor, G9a inh, VDR inhibitor, PLK1 PBD block, CCT modulator)
Cc1cc(C)n2nc(CNC(=O)c3c(F)cccc3F)nc2n1	none (no result: Mm-Cpn inhibitor, PLK1 PBD block, CCT modulator, Sfp inh)
COc1ccccc1CNC(=O)c1c(N)n(CCCN2CCOCC2)c2nc3ccccc3nc12	Sfp inh 56µM
COC(=O)N1CCc2c(sc(NC(=O)C3COc4ccccc4O3)c2C(N)=O)C1 (configuration not stated)	VDR inhibitor 89.1µM, PLK1 PBD block 10.6µM (no result: Sfp inh)
Cc1ccccc1NC(=O)c1c(C)oc2ccc(O)c(CN(C)Cc3ccccc3)c12	none (no result: Mm-Cpn inhibitor, PLK1 PBD block, CCT modulator, Sfp inh)
O=C(CNCc1ccccc1Cl)Nc1ccccc1N1CCCCC1	G9a inh 10µM
O=C(C1CCCN(Cc2cccs2)C1)N1CCCCCC1 (configuration not stated)	G9a inh 8.9µM
CCSc1ncc(Cl)c(C(=O)N2CCN(c3ccc(OC)cc3)CC2)n1	G9a inh 14µM (no result: Mm-Cpn inhibitor, PLK1 PBD block, CCT modulator, Sfp inh)
Cc1ccc(CN2CCc3[nH]c(=S)[nH]c(=O)c3C2)cc1	G9a inh inconclusive
CCN1CCN(c2ncnc3c2nnn3Cc2ccccc2)CC1	G9a inh 39.8µM
O=C(c1ccccc1)N1CCC(c2nc3ccccc3o2)CC1	none (no result: Mm-Cpn inhibitor, PLK1 PBD block, CCT modulator, Sfp inh)
Cc1cccc2c1c(N=NC(N)=S)c(O)n2C1OC(CO)C(O)C(O)C1O (configuration not stated)	G9a inh 35.5µM, Sfp inh 50.1µM
O=C(CNC(=O)[C@@H]1Cc2ccccc2CN1)NC1CCCC1	none
Cc1ccc(C(=O)CSc2nnc(-c3ccco3)n2Cc2ccccc2)cc1	VDR inhibitor inconclusive, PLK1 PBD block 2.7µM
COc1ccc(Br)cc1CNC(=O)CN1C(=O)c2cccnc2Oc2ccc(C)cc21	none (no result: Mm-Cpn inhibitor, PLK1 PBD block, CCT modulator, Sfp inh)
CCOc1ccc(N2CC(O)Cn3c2nc2c3c(=O)n(CCCc3ccccc3)c(=O)n2C)cc1 (configuration not stated)	G9a inh 2.5µM
CCOC(=O)c1c(NC(=O)C2CC2)sc2c1CC(C)(C)OC2	G9a inh 35.5µM
CCN(Cc1ccccc1)C(=O)CSc1nncn1C	G9a inh 56µM
Cc1onc(NC(=O)c2ccc(Cl)cc2Cl)c1Br	G9a inh 18µM
COC(=O)c1ccc(C)c(NC(=O)CSc2sc3c(O)cc(=O)[nH]c3c2C#N)c1	G9a inh inconclusive, PLK1 PBD block inconclusive, Sfp inh inconclusive
CC1CN(C(=O)Nc2ccc(C(=O)NCCc3ccc(Cl)cc3)cc2)c2ccccc2S1 (configuration not stated)	none (no result: Mm-Cpn inhibitor, PLK1 PBD block, CCT modulator, Sfp inh)
COc1ccc(C=C2C(=O)c3ccccc3C2=O)cc1O	G9a inh 13µM, PLK1 PBD block 19µM
COc1ccc(NC(=O)C2CCN(S(=O)(=O)c3cccc4nonc34)CC2)cc1	G9a inh 45µM
CC(C)[C@@H](CC(=O)N[C@@H]1CCCC[C@H]1C(=O)N[C@H](CC(=O)N[C@@H](CCC(=O)O)CC(=O)O)Cc1c[nH]c2ccccc12)NC(=O)C[C@H](Cc1c[nH]c2ccccc12)NC(=O)[C@@H]1CCCC[C@H]1N	none (no result: Mm-Cpn inhibitor, G9a inh, PLK1 PBD block, CCT modulator)
COc1ccccc1C(=O)NC(=O)CSc1nnc(SC)s1	none (no result: Sfp inh)
CN(CC(=O)NC(=O)NCc1ccco1)Cc1nc2ccccc2c(=O)[nH]1	Sfp inh 89.1µM
COc1ccc(CCCc2nnc(SCC(=O)Nc3ccc(F)cc3)o2)cc1C	G9a inh inconclusive (no result: Mm-Cpn inhibitor, PLK1 PBD block, CCT modulator, Sfp inh)
